# According to the supplement of paper PMC6555819:
# How the values were obtained:
# Experiment in all cases: PBM binding z-score (relative to random genomic background probes); higher = stronger binding; sequences stand for … in GC…GCGATTGACAGCGTAGAATGAAGG
# [1] = system: FXR:RXRa (NR concentration 270 nM, RXRa partner concentration 90 nM)
# How it was run: (§1)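 Antibodies against each partner of ligand-free nuclear receptor dimers (one per run) detected binding on custom Agilent 4×180K protein-binding microarrays after 1 h incubation. The double-stranded probes had 34-nt variable regions carrying direct-repeat seeds, single-nucleotide variants, half-site ablations and random human genomic background sequences. Binding z-scores, from regression-normalized fluorescence, use the random background probes as reference.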
# [2] = system: LXRa:RXRa (NR concentration 270 nM, RXRa partner concentration 90 nM)
# How it was run: as §1
# [3] = system: LXRa homodimer (NR concentration 270 nM)
# How it was run: as §1
# [4] = system: LXRb:RXRa (NR concentration 270 nM, RXRa partner concentration 90 nM)
# How it was run: as §1
# [5] = system: LXRb homodimer (NR concentration 270 nM)
# How it was run: as §1
# [6] = system: PPARa:RXRa (NR concentration 270 nM, RXRa partner concentration 90 nM)
# How it was run: as §1
# [7] = system: PPARg:RXRa (NR concentration 180 nM, RXRa partner concentration 90 nM)
# How it was run: as §1
# [8] = system: PPARg:RXRa 270nM:90nM, anti-RXR (NR concentration 270 nM, RXRa partner concentration 90 nM)
# How it was run: as §1
# [9] = system: PPARg:RXRa 30nM:10nM, anti-RXR (NR concentration 30 nM, RXRa partner concentration 10 nM)
# How it was run: as §1
# [10] = system: PPARg:RXRa 90nM:30nM, anti-RXR (NR concentration 90 nM, RXRa partner concentration 30 nM)
# How it was run: as §1
# [11] = system: PPARg:RXRa DBDmut IVT, anti-RXR (DBD mutation: RXRa K156A/R161A, NR concentration 270 nM, RXRa partner concentration 90 nM)
# How it was run: as §1
# [12] = system: PPARg:RXRa IVT, anti-PPARg (NR concentration 270 nM, RXRa partner concentration 90 nM)
# How it was run: as §1
# [13] = system: PPARg DBDmut:RXRa IVT, anti-PPARg (DBD mutation: PPARg1 K132A/R137A, NR concentration 270 nM, RXRa partner concentration 90 nM)
# How it was run: as §1
# [14] = system: PPARg DBDmut IVT, anti-PPARg (DBD mutation: PPARg1 K132A/R137A, NR concentration 270 nM)
# How it was run: as §1
# [15] = system: PPARg homodimer (NR concentration 180 nM)
# How it was run: as §1
# [16] = system: PXR:RXRa (NR concentration 270 nM, RXRa partner concentration 90 nM)
# How it was run: as §1
# [17] = system: PXR homodimer (NR concentration 270 nM)
# How it was run: as §1
# [18] = system: RARa:RXR (NR concentration 270 nM, RXRa partner concentration 90 nM)
# How it was run: as §1
# [19] = system: RARa homodimer (NR concentration 270 nM)
# How it was run: as §1
# [20] = system: RARb:RXRa (NR concentration 270 nM, RXRa partner concentration 90 nM)
# How it was run: as §1
Sequence,PBM binding z-score [1],PBM binding z-score [2],PBM binding z-score [3],PBM binding z-score [4],PBM binding z-score [5],PBM binding z-score [6],PBM binding z-score [7],PBM binding z-score [8],PBM binding z-score [9],PBM binding z-score [10],PBM binding z-score [11],PBM binding z-score [12],PBM binding z-score [13],PBM binding z-score [14],PBM binding z-score [15],PBM binding z-score [16],PBM binding z-score [17],PBM binding z-score [18],PBM binding z-score [19],PBM binding z-score [20]
CAAACTAGGTCACCGGAAGGTCAACGTCCGCATG,6.21,6.05,4.21,4.6,1.1,6.13,9.54,8.04,5.72,7.83,8.78,8.78,2.66,1.2,6.53,5.79,1.29,7.37,2.46,5.38
GCTGGTAGGTCAGGTTGGTCAGCTAACGGGTACG,1.28,1.03,0.172,0.929,-0.0209,2.05,1.44,1.88,0.102,1.02,3.54,3.65,-0.271,0.163,1.32,0.581,0.431,0.986,0.462,3.16
TCTTGTAGATCAAGCAGGTTAAGAAAGCCTGAGT,0.0308,0.414,-0.381,0.385,-0.415,0.741,-0.57,1.21,2.46,1.7,1.72,0.78,0.218,0.401,0.138,0.519,0.388,0.546,-0.0455,0.228
AGTACAGGGTCATCGTAGGCCAGAGTACGCACAG,7.3,5.7,0.868,4.07,1.05,5.87,6.41,5.7,2.18,4.41,1.41,3.74,2.14,0.916,3.28,4.88,0.894,5.21,0.349,4.46
TTACCAAGGTGAAAGGTTGTTGATGCACGCCTTG,1.23,1.15,-0.416,1,-0.595,3.78,5.72,6.02,4.55,6.25,2.7,4.17,0.253,0.316,0.571,1.28,-0.373,2.32,0.397,1.63
CCTTACGGGTCACTCCAGGTTGTAGCATCGGAGT,4.5,6.32,0.477,3.72,0.0911,4.42,2.92,3.54,0.72,2.5,2.42,3.11,0.374,0.469,1.62,3.85,-0.0202,3.84,0.553,3.65
TGACCAAGGTGAGCTGAGGTCGTTGATCCAACTC,0.866,1.01,-0.752,0.289,-1.36,1.62,0.26,0.767,-0.66,0.279,0.169,1.43,0.123,-1.59,-0.0589,4.67,0.0412,1.84,-0.758,1.69
GGAACGAGGGCATTCGAGTTGGTAGCATGGCGAT,0.825,0.72,-0.575,-0.0954,-1.08,1.06,0.508,0.442,-0.573,-0.227,3.06,2.06,-0.924,0.13,-0.0441,2.69,0.354,0.386,-0.393,1.86
TAGCCTAGGTCATGCGGGCCTGTATAGTGTCGGC,3.73,3.24,0.135,1.6,-0.428,3.27,1.91,2.39,0.161,1.45,1.65,2.76,-0.075,-0.309,0.586,1.27,-0.864,2.14,-0.78,3.55
AGAACGAGGGCACGCTGAGTTCATAGCAGAGTAG,2.2,3.15,1.02,1.45,-0.593,3.12,2.52,2.43,0.373,1.47,3.84,3.89,0.826,-0.0454,1.16,5.94,10.4,2.94,-0.449,3.2
AAAATGAGGTTATTAAGATCAGGGAATTGCGGTC,1.95,1.63,0.3,1.44,-0.0347,2.8,2.05,2.19,0.556,1.48,3.99,3.21,0.794,0.452,0.921,1.23,0.722,1.41,0.567,1.51
CGAACGAGGGCATGAGTTGATCGCAAATGCCGAT,0.394,0.374,-0.273,0.109,-0.729,1.45,1.22,1.32,0.129,0.937,2.91,2.12,0.532,-0.694,-0.0725,0.503,-0.144,0.222,-0.96,1.86
ATAGACAGGTGAGTGAAGGTAACTCAGCTGGACG,0.729,0.567,-0.416,-0.043,0.00945,0.437,0.69,0.369,0.155,0.444,-0.0175,0.973,0.246,0.208,0.132,0.352,0.0205,0.959,-0.0264,0.603
CCGACTGGGGCAGAGAGGTTACCATACCATCCGG,-0.137,0.273,-0.349,0.271,-1.44,1.48,1.35,1.6,-0.221,0.899,2.02,1.91,-0.515,-1.59,0.15,0.359,-0.131,0.845,0.129,1.24
